Compound activity: PubChem, several laboratories
Bead autofluor: flagged as autofluorescent in microsphere protease counterscreen | compound autofluorescence counterscreen, microsphere flow cytometry; active compounds read high | fluorescence intensity (concentration not given with the values) | 3.1% of 360,000 active | AID 624483; in the data active = fluorescence intensity above about 16000; inconclusive = no clear call, values can overlap the other calls
SSB-PriA inh: inhibitors of Klebsiella pneumoniae PriA binding to SSB C-terminal tail, primary screen, biochemical, AlphaScreen; inhibition, % at 33 µM; AlphaScreen SSBct-PriA binding, biotinylated peptide; 0.6% of 430,000 active; PriA–SSB C-terminal tail interaction (Klebsiella pneumoniae); in the data active = inhibition mostly above about 37%, no sharp cut-off; inactive = mostly below about 20%;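 also: plate controls were negative control peptide for no effect and reference peptide for full effect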
Anthrax LF prot: Bacillus anthracis LF protease inhibitors, primary screen, biochemical, multiplex microsphere, MLPCN library; multiplex microsphere protease cleavage assay; AID 588501, 2011; Lethal factor (Bacillus anthracis), P15917; 0.12% of 360,000 active; inhibition, % at 10 µM; also: plate controls were buffer without enzyme for full effect and enzyme alone for no effect
Target sequence (P15917 whole entry, looked up): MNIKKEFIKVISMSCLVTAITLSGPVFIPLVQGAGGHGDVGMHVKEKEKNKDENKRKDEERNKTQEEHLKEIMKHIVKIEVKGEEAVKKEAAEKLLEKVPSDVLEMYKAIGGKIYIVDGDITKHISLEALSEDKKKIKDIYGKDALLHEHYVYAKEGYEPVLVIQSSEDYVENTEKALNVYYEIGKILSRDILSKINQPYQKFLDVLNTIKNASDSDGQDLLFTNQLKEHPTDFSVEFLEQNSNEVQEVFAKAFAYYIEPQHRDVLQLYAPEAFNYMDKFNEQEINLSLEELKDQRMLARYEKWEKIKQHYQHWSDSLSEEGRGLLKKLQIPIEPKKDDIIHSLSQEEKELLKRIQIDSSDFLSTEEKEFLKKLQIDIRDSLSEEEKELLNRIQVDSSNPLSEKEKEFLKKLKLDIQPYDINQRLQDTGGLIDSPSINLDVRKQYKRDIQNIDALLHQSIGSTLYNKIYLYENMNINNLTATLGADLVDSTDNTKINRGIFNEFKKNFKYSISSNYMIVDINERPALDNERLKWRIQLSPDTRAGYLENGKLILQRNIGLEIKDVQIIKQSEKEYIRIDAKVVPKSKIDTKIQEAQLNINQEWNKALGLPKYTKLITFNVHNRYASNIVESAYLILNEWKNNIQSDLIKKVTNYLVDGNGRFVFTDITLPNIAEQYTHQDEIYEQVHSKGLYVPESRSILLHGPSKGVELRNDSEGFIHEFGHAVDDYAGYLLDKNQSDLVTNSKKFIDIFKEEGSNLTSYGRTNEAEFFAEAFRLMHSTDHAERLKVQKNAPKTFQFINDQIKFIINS
BoNT-F LC inh: BoNT/F light chain protease inhibitors, primary screen, biochemical, flow cytometry, MLPCN library; Multiplex microsphere protease cleavage assay; 0.22% of 360,000 active; inhibition, % at 10 µM; AID 588497, 2011; in the data active = inhibition above about 35%, passing the limit was not always enough; inconclusive = no clear call, values can overlap the other calls; also: plate controls were buffer without enzyme for full effect and enzyme alone for no effect
BoNT A protease: BoNT/A light chain protease inhibitors, primary screen, biochemical, flow cytometry, MLPCN library; Botulinum neurotoxin type A light chain protease (Clostridium botulinum A str. ATCC 3502); multiplex microsphere protease substrate cleavage; inhibition, % at 10 µM; 0.17% of 360,000 active; AID 588499, 2011; also: plate controls were buffer without enzyme for full effect and enzyme alone for no effect
MazEF act: activators of E. coli MazEF toxin-antitoxin RNase, primary screen, biochemical, fluorescence, uHTS; AID 504720, 2011; activation, % at 20 µM; FAM/BHQ RNA-DNA oligo cleavage fluorescence, 5 h; 0.32% of 350,000 active; in the data active = activation above about 50%
BoNT-A LC CP1: BoNT/A light chain protease inhibitors, confirmation, biochemical, flow cytometry, cherry pick 1. shares compounds with BoNT-F LC inh. 3% of 720 active. inhibition, % at 10 µM. multiplex microsphere protease assay. AID 602139, 2011; in the data active = inhibition above about 32%
BoNT-F LC CP1: BoNT/F light chain protease inhibitors, confirmation, biochemical, flow cytometry, cherry pick 1 | 720 tested, under 10 active | multiplex microsphere protease cleavage assay | inhibition, % at 10 µM | shares compounds with BoNT-F LC inh; call rule not given here
Anthrax LF CP1: Bacillus anthracis LF protease inhibitors, confirmation, biochemical, multiplex microsphere, cherry pick 1; shares compounds with BoNT-F LC inh; multiplex microsphere protease cleavage assay; inhibition, % at 10 µM; 720 tested, under 10 active; AID 602142, 2011; call rule not given here
An asterisk follows results filed as active; ? = inconclusive; / = no result shown; ! = not active in a repeat. This is a sample that favours compounds with a hit; in the whole collection about 3.3% have one here. Rule as the data show it, unless noted: active = inhibition above about 30%; inconclusive = no clear call, values can overlap the other calls; inactive = below that.

SMILES	Bead autofluor	SSB-PriA inh	Anthrax LF prot	BoNT-F LC inh	BoNT A protease	MazEF act	BoNT-A LC CP1	BoNT-F LC CP1	Anthrax LF CP1
COc1ccccc1Cn1c(=S)[nH]c2cc(C(=O)NCCCN3CCOCC3)ccc2c1=O	5953	0	-1	10	0	15	/	/	/
COc1ccc(CNC(=O)N2C3CCC2CC(S(=O)(=O)c2ccccc2)C3)cc1OC (centres undefined)	/	-7	/	/	/	/	/	/	/
CN(CCO)C[C@H]1COCCN1C(=O)c1cnn(-c2ccccc2)n1	/	-7	/	/	/	/	/	/	/
CCOC(=O)c1sc2nc(CC(=O)OC)nc(NCCN3CCOCC3)c2c1C	3541	-1	0	-6	0	7	/	/	/
Cc1ccc(OCC2Cn3c(nc4c3c(=O)[nH]c(=O)n4C)O2)cc1C (centres undefined)	3017	-11	31*	14	2	8	-1	-10	2
C/C(=N/NC(=O)c1cc(C)[nH]n1)c1ccccc1O	/	-6	/	/	/	/	/	/	/
O=C(Cc1ccc(Cl)cc1)NC1CCCCCC1	3892	-13	12	40*	-3	-1	0	-4	-3
Cc1nn(C)cc1NC(=O)c1cc2nc(-c3ccco3)cc(C(F)(F)F)n2n1	3878	-10	0	-7	1	8	-1	6	0
Cc1ccc2cc3cc(C(=O)NCCN4CCOCC4)oc3nc2c1	3441	-1	3	35*	1	-17	0	-2	-1
O=c1c2c(-c3ccccc3)csc2nc2c3ccccc3c(NCCN3CCOCC3)nn12	4402	-27	5	2	32*	-21	7	-8	2
COc1ccc(CNC(=O)CN2C(=O)COc3ccc(S(=O)(=O)N4CCCC4)cc32)cc1	5784	-6	2	-2	53*	0	0	2	0
CC(C)(C)c1cc(C(=O)CCN2CCOCC2)cc(C(C)(C)C)c1O	3215	-13	18	5	-3	5	1	-3	-4
COc1ccc(C2=NN(C(=O)CN3CCCC3)C(c3ccc(OC)cc3)C2)cc1 (centres undefined)	4751	4	34*	57*	2	3	-1	-7	-1
Cc1cccc(NC(=O)/C(C#N)=C/c2ccc(OCc3ccccc3)cc2)n1	/	-17	/	/	/	/	/	/	/
CCn1nc(-c2ccccc2)c2nc3ccccc3nc21	3801	-65	43*	38*	67*	786*	22	2	10
COc1cccc(NC(=O)CN(C)C(=O)CCC(=O)c2cc(C)sc2C)c1	4033	0	-2	?	68*	2	0	-6	0
Cc1nc2ccc(N=Cc3cccc4ccccc34)cc2s1	/	13	/	/	/	/	/	/	/
Cc1ccc(C(=O)ON=Cc2ccc(N3CCOCC3)c([N+](=O)[O-])c2)cc1	/	15	/	/	/	/	/	/	/
Cc1cc(C(=O)N2CCC3(CC2)OCCS3)c(C)o1	/	-14	/	/	/	/	/	/	/
NS(=O)(=O)c1ccc(NC(=O)CSc2nnc3scc(-c4ccccc4)n23)cc1	/	-14	/	/	/	/	/	/	/
CCOCC(=O)Nc1ccc2c(c1)CN(C(=O)C1CC1)CC2	/	2	/	/	/	/	/	/	/
COc1ccc(-n2c(COc3ccc(Cl)cc3)nnc2SCc2ccc(C#N)cc2)cc1	7650	-16	-3	-3	-1	-2	/	/	/
CCCN1C=CC(=C2C(=O)c3ccccc3C2=O)C=C1	15675	-9	-1	-1	2	2	/	/	/
CSC1CCN(C(=O)CC2CCCC2)C1 (centres undefined)	/	-9	/	/	/	/	/	/	/
Cc1ccccc1Cn1nc(C)c(NC(=O)c2cc3nc(-c4ccco4)cc(C(F)(F)F)n3n2)c1C	3240	-4	4	2	0	10	1	-1	-1
SMILES	Bead autofluor	SSB-PriA inh	Anthrax LF prot	BoNT-F LC inh	BoNT A protease	MazEF act	BoNT-A LC CP1	BoNT-F LC CP1	Anthrax LF CP1
O=C(NCCn1cnc2ccsc2c1=O)c1cc(-c2cccnc2)on1	/	-6	/	/	/	/	/	/	/
Cc1cc(NC(=O)C(=O)NCCc2c[nH]c3ccccc23)no1	/	-5	/	/	/	/	/	/	/
COc1ccc(-c2cc3c(=O)n(CC(=O)N4CCCCC4)ncn3n2)cc1	4509	6	0	5	0	1	/	/	/
Cc1ccc2oc(C(=O)NCCn3c(C)cc4ccccc43)cc2n1	/	13	/	/	/	/	/	/	/
Clc1ccc(-n2ncc3c(Nc4cccc5ccccc45)ncnc32)cc1	/	6	/	/	/	/	/	/	/
COc1ccc(C(=O)Nc2nc(-c3ccc([N+](=O)[O-])cc3)c(-c3ccc(OC)cc3)s2)cc1	7771	3	33*	22	38*	24	14	9	12
COc1ccc(Cn2c(=O)[nH]c3cc(OC)c(OC)cc3c2=O)cc1	3925	-5	-9	36*	4	7	0	1	-2
O=C(Nc1ccccc1N1CCCCC1)c1ccc(-c2cccc(Cl)c2)o1	9634	-21	-5	1	-1	1	/	/	/
Nc1ccc(S(=O)(=O)Nc2nccc(/C=C/c3cccc(Br)c3)n2)cc1	3522	-7	3	37*	-1	1	0	-2	-1
Cc1ccc(OCc2nnc(SCC(=O)O)n2N)cc1	9404	-5	0	-10	0	-2	/	/	/
Cc1cc2ccccc2n1CCNC(=O)C1CCCC1	909	24	7	-99	163*	11	1	0	0
COc1cc(OC)cc(C(=O)NCc2ccc3c(c2)cc(C)n3C)c1	2199	25	-47	-82	73*	1	1	-1	-4
Cc1ccc(C)c(CN2CCCN(CC(=O)N3CCN(c4ccc(F)cc4)CC3)S2(=O)=O)c1	/	-6	/	/	/	/	/	/	/
CN(CC(=O)NC1CC(=O)N(C2CC2)C1)S(C)(=O)=O (centres undefined)	/	-5	/	/	/	/	/	/	/
Cc1ccc(S(=O)(=O)c2cc(C)cc(S(=O)(=O)Nc3ccc(C(=O)O)cc3)c2C)cc1	3745	-4	6	39*	-2	10	0	1	0
Cc1nccn1CCNC(=O)c1c[nH]c(=O)n(Cc2ccc3c(c2)OCO3)c1=O	/	-3	/	/	/	/	/	/	/
COc1ccc(C)cc1NCc1cccc(OC)c1OC	22091*	38	-3	-2	1	-3	/	/	/
COc1ccc2c(c1)CCCN2S(=O)(=O)c1ccc(Cl)cc1	3742	-55	37*	-8	1	1	0	-11	-3
Cc1ncn(CC(=O)NCCn2nc(-n3cncn3)ccc2=O)c(=O)c1C	/	8	/	/	/	/	/	/	/
